Experimental data from PubChem BioAssay.

Molecular target: Homeobox protein Hox-A13 (Mus musculus) (UniProt Q62424)
Assay: disruptors of Hoxa13 oligonucleotide interaction – biochemical, fluorescence polarization, labeled oligonucleotide, primary screen (AID 1185)
Settings: Hoxa13:DNA binding, 15 min, higher = more signal, called active from +8 up or from −8 down

Sequence of Homeobox protein Hox-A13 (Mus musculus) (Q62424 whole entry, looked up): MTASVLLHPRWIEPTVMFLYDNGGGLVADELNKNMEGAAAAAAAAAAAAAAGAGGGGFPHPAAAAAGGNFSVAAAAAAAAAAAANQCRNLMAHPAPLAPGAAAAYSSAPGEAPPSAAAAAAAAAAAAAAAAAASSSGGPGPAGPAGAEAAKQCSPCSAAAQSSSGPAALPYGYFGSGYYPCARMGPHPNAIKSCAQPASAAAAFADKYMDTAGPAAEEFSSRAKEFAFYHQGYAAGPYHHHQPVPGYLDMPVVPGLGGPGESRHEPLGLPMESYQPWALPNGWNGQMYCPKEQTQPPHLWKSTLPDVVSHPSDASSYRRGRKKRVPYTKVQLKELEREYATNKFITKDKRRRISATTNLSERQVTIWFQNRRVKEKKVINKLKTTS

z-score, inactive:
COC(=O)c1c(CC[C@@H](CO)NC(=O)N2CCC[C@H]2Cn2cc(Cc3ccccc3)nn2)oc(C(C)=O)c1C(=O)OC -3.88
O=C(NCc1ccccc1)[C@@H]1c2ccccc2C(=O)N(Cc2ccccc2C(F)(F)F)[C@H]1c1ccc(CO)cc1 -3.17
O=C(NCCCCCNC(=O)/C(Cc1ccccc1)=N/O)OCc1ccccc1 -4.08
C=C[C@@H](COC(C)=O)N(C(=O)OC(C)(C)C)S(=O)(=O)c1ccc(Br)cc1 -2.35
CCOC(=O)C[C@H]1[C@H](OC(=O)c2ccccc2-c2ccccc2)[C@@H](NC(=O)c2ccc(-c3ccccc3)cc2)c2cc(OCCCO)ccc2N1C(=O)c1ccc2ccccc2n1 -1.48
CCOC(=O)C[C@H]1[C@H](OC(=O)c2cc3ccccc3oc2=O)[C@@H](NC(=O)Cc2ccc(OC)cc2)c2cc(OCCCO)ccc2N1C(=O)c1ccc2ccccc2n1 -4.04
O=C1O[C@H](c2ccccc2)[C@H](c2ccccc2)N2[C@H]1[C@@H](C(=O)Nc1nc3ccccc3s1)[C@]1(C(=O)Nc3ccc(C#CC4(O)CCCCCC4)cc31)[C@H]2c1ccccc1OCCO 2.05
COC(=O)[C@@]1(Cc2ccccc2N=[N+]=[N-])N=C(c2ccc(OCCCO)cc2)O[C@H]1c1ccccc1N=[N+]=[N-] -0.305
CC(c1ccccc1)C(O)C1C=CC2C(=O)N(c3ccccc3)C(=O)C2N1Nc1ccc([N+](=O)[O-])cc1 (stereo unspecified) -3.22
CN1C(=O)C2C=CC(C(O)c3ccc(F)cc3)N(Nc3ccccc3)C2C1=O (stereo unspecified) -2.9
CCCC[C@@H]1C[C@H]1[C@@H](NC(=O)Cc1ccccc1)c1ccc(-c2ccccc2)cc1 -0.559
O=C1C[C@@](C(=O)NCCN2CCOCC2)(c2ccc([N+](=O)[O-])cc2)[C@@H](c2ccc(CO)cc2I)N1C1CCCCC1 -5.37
COC(=O)[C@@]1(Cc2ccc(F)cc2)[C@H]2c3cc(C(=O)N4CCCC4)n(CCc4ccc(O)c(O)c4)c3C[C@H]2CN1C(=O)c1ccccc1 -4.67
COC(=O)C(CC#Cc1ccc2c(c1)[C@]1(C(=O)N2)[C@H](c2ccccc2OCCO)N2[C@H](c3ccccc3)[C@H](c3ccccc3)OC(=O)[C@H]2[C@@H]1C(=O)NC[C@H](O)c1ccccc1)C(=O)OC -1.59
COc1ccc(-c2nc(-c3ccccc3)c3c(c2C)CO[Si]3(C(C)C)C(C)C)cn1 -3.37
C=CCC(OC(C)=O)[C@@H]1[C@@H](N(Cc2cc3ccccc3o2)C(=O)c2ccc(C)cc2)c2cc(OCCCO)ccc2N1C(=O)Cc1ccc(OC)cc1 (stereo partly specified) -2.07
COc1ccc([Si](C)(C)[C@@H]2[C@@H](CC(=O)N(CCO)Cc3ccccc3)O[C@]3(C(=O)N(c4ccccc4)c4ccccc43)[C@H]2C)cc1 -5.59
O=C1OCC=C[C@H]2OC34C=CCN(c5ccc(Cl)cc5)C(=O)[C@H]3N(CCO)C(=O)[C@@H]4[C@@H]12 (stereo partly specified) -2.74
O=C1OCCC=C[C@H]2OC34C=CCN(Cn5nnc6ccccc65)C(=O)[C@H]3N(CCCCCCO)C(=O)[C@@H]4C12 (stereo partly specified) -3.78
CC(C)(C)N1CC=CC23O[C@@H]4C=CCOC(=O)[C@@H]4[C@H]2C(=O)N(CCCCCCO)[C@@H]3C1=O (stereo partly specified) -4.45
[N-]=[N+]=NCc1ccccc1[C@H]1OC(c2ccc(OCCCO)cc2)=N[C@@]1(CCS(=O)(=O)c1ccccc1)C(=O)NCC(O)CO (stereo partly specified) -2.82
C=C(/C(=C/C[C@H](OC(C)=O)c1cccc(OCCO)c1)c1cnc2ccccc2c1)C(C)C -4.29
COCCOC(=O)N1C(=O)[C@@]2(c3cc(C#CCCO)ccc31)[C@H](c1ccccc1OCCO)N1[C@H](c3ccccc3)[C@H](c3ccccc3)OC(=O)[C@H]1[C@@H]2C(=O)Nc1nc2ccccc2s1 1.85
Cc1cc(C)c(C(O)C2C=CC3C(=O)NC(=O)C3N2Nc2ccc(Cl)cc2Cl)c(C)c1 (stereo unspecified) -3.47
C=C(COC)/C(=C/C[C@H](OC(=O)c1ccncc1)c1ccccc1OCCO)c1cnc2ccccc2c1 -5.29
CCOC(=O)C1=CC[C@@H](c2ccccc2C(F)(F)F)N(S(=O)(=O)c2ccc(C)cc2)[C@H]1c1ccc(C#N)cc1 -0.224
OCC1CC(c2ccccc2)=NO1 (stereo unspecified) 0.0368
CC(C)(C)OC(=O)CC[C@]1(C(=O)NCC(O)CO)N=C(c2ccc(OCCCO)cc2)O[C@H]1c1ccccc1 (stereo partly specified) -4.14
COCCOC(=O)N1C(=O)[C@@]2(c3cc(C#Cc4ccc(OC)cc4)ccc31)[C@H](c1ccccc1OCCO)N1[C@H](c3ccccc3)[C@H](c3ccccc3)OC(=O)[C@H]1[C@@H]2C(=O)N1CCCCCCC1 4.73
O=C1C2C=CC(C(O)c3ccccc3)N(Nc3ccccc3F)C2C(=O)N1c1ccccc1 (stereo unspecified) -3.79
CO[C@]12C=C(Br)[C@@H](C[C@@H]1c1cccc(C)c1)[C@@]1(CO1)C2=O -1.7
Cn1cccc1C(O)C1C=CC2C(=O)NC(=O)C2N1Nc1ccc(Cl)cc1Cl (stereo unspecified) -3.92
C=C(C(=O)CC[C@@H](OC(C)=O)c1ccc(CO)o1)C(C)C -4.08
COCCOC(=O)N1C(=O)[C@@]2(c3cc(C#Cc4ccc(OC)cc4)ccc31)[C@H](C(=O)Nc1nc3ccccc3s1)[C@H]1C(=O)O[C@H](c3ccccc3)[C@H](c3ccccc3)N1[C@@H]2c1ccc(O)cc1 -0.829
CCCCCCCCCCC(O)C1C=CC2C(=O)N(C)C(=O)C2N1NC(=O)OC(C)(C)C (stereo unspecified) -2.93
COC(=O)c1ccc([C@H](NC(=O)c2ccco2)[C@]2(C)C[C@H]2C2CCCCC2)cc1 -2.66
